Sa ugtP lethal – growth inhibition of ugtP-null S. aureus, primary screen, RN4220 ugtP deletion, OD600. 16 h. growth inhibition, % (test concentration not listed). actives 0.54% (n = 330,000). AID 1259309, 2017; in the data active = growth inhibition above about 68%;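 note: plate controls were untreated wells for no effect and antibiotic for full effect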
BJeLR lethal – MLPCN primary cell-based screen for lethality selective to Ras in HRASV12 cells; actives 0.17% (n = 300,000); inhibition, % (concentration not given with the values); BJeLR (HRASV12) viability, CellTiter-Glo ATP luminescence, 48 h; in the data active = inhibition above about 50%
Sa RN4220 lethal – growth inhibition of S. aureus RN4220, primary screen, OD600. 16 h. inhibition, % (no concentration beside the values). actives 0.33% (n = 330,000). AID 1259311, 2017; in the data active = inhibition above about 85%;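 note: plate controls were untreated cells for no effect and reference antibiotic for full effect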
PrPC TRFRET – inhibitors of human cell surface prion protein PrPC, primary screen, cell-based, TR-FRET; Major prion protein (Homo sapiens), P04156; TR-FRET read-out; inhibition, % at 13.8 µM; actives 0.43% (n = 370,000); AID 720596, 2013; in the data active = inhibition above about 24%; note: 0% = median of the test wells and 100% = reference compound wells
* marks the source's active call; other numbers are inactive results. This is a sample that favours compounds with a hit; in the whole collection about 0.95% have one here.

`Cc1ccc(/C(O)=C2/C(=O)C(=O)N(c3ccccn3)C2c2ccc(F)cc2)cc1` (configuration not stated) gave Sa ugtP lethal -1, BJeLR lethal -2, Sa RN4220 lethal 5 and PrPC TRFRET 11.
COc1ccc(C=Cc2c(-c3cccc(C)c3)oc3ccc(-c4ccc5c(c4)OCO5)cc23)cc1 was read as Sa ugtP lethal -6 and Sa RN4220 lethal 2.
`O=C(CC=NO)Nc1ccc(Oc2ccccc2)cc1` gave Sa ugtP lethal 1 and Sa RN4220 lethal 2.
For O=[N+]([O-])c1cc(C(F)(F)F)cc([N+](=O)[O-])c1NCCNC(=S)Nc1ccc(Cl)c(Cl)c1 the results were Sa ugtP lethal 100*, BJeLR lethal 17, Sa RN4220 lethal 99* and PrPC TRFRET -2.
For O=C(CSc1nc2ccccc2c(=O)n1Cc1ccccc1)Nc1ccc(Br)cc1C(=O)O the results were Sa ugtP lethal 99*, BJeLR lethal -4, Sa RN4220 lethal 76 and PrPC TRFRET -2.
`CCCCc1c(C)c(C#N)c2nc3ccccc3n2c1Cl` gave BJeLR lethal 128*.
`Cc1cc(C)c(OC2(c3ccccc3)OC(=O)c3ccccc32)c(C)c1` (configuration not stated) gave Sa ugtP lethal 85*, BJeLR lethal -2, Sa RN4220 lethal -3 and PrPC TRFRET -1.
`COc1cccc(N2C(N)=NC(N)=NC2(C)C)c1` gave Sa ugtP lethal 0, BJeLR lethal 79*, Sa RN4220 lethal 0 and PrPC TRFRET -5.
N#CC(C#N)=C(N)/C(C#N)=C/c1cc(O)c(O)c(O)c1 was read as PrPC TRFRET 61*.
`CC(C)(C)OC(=O)NCCCCCC(=O)NN=Cc1coc2ccccc2c1=O` gave Sa ugtP lethal 7 and Sa RN4220 lethal 8.
Screening CCCN1C/C(=C/c2ccc3c(c2)OCO3)C(=O)/C(=C/c2ccc3c(c2)OCO3)C1 returned Sa ugtP lethal 3, BJeLR lethal 53*, Sa RN4220 lethal 2 and PrPC TRFRET -3.
Cc1ccc(S(=O)(=O)Nc2ccccc2C(=O)N2CCOCC2)cc1 was read as Sa ugtP lethal -2, BJeLR lethal -6, Sa RN4220 lethal 0 and PrPC TRFRET -7.
For COc1ccc2c(c1)sc(N)[n+]2Cc1cc(C)cc2cccnc12 the results were Sa ugtP lethal -13, BJeLR lethal 52*, Sa RN4220 lethal 2 and PrPC TRFRET 8.
CCCCCCCCC#Cc1nc(C)ccc1OC was read as Sa ugtP lethal 37, Sa RN4220 lethal 6 and PrPC TRFRET -4.
O=C(c1ccc(Cl)cc1)C(CN1CCCC1)c1ccccc1 (configuration not stated) was read as Sa ugtP lethal 87*, BJeLR lethal 19, Sa RN4220 lethal 67 and PrPC TRFRET 4.
For Cc1ccc(C=NN2CCN(c3ccccn3)CC2)o1 the results were Sa ugtP lethal -1 and Sa RN4220 lethal 1.
For O=C(CN1CCN(Cc2ccc(Cl)cc2)CC1)NN=Cc1ccncc1 the results were Sa ugtP lethal 7 and Sa RN4220 lethal 3.
C=C1c2cccc(O)c2C(=O)C2C(=O)[C@]3(O)C(=O)C(C(N)=O)C(=O)C(N(C)C)C3C(O)C12 (some centres not stated) was read as Sa ugtP lethal 89 and Sa RN4220 lethal 100*.
`CCOc1ccc(C(=O)Nc2ccc(N3CCN(C)CC3)cc2)cc1` gave Sa ugtP lethal 11, BJeLR lethal 13, Sa RN4220 lethal 6 and PrPC TRFRET 2.
For CC1=Nc2cc(C(=O)NCc3ccco3)ccc2Sc2ccc(C)cc21 the results were Sa ugtP lethal -11, BJeLR lethal 54*, Sa RN4220 lethal 1 and PrPC TRFRET 10.
For O=[N+]([O-])c1ccc(N2CCOCC2)c2cccnc12 the results were Sa ugtP lethal 4, BJeLR lethal 1, Sa RN4220 lethal 6 and PrPC TRFRET -20.
`Clc1ccc2c(NN=Cc3cccc(Br)c3)ccnc2c1` gave Sa ugtP lethal 101* and Sa RN4220 lethal 101*.
Screening O=C(NCc1cccnc1)c1ccc(NC(=O)c2cccc([N+](=O)[O-])c2)cc1 returned Sa ugtP lethal 4, BJeLR lethal 79*, Sa RN4220 lethal 2 and PrPC TRFRET -24.
`O=C(N=C1c2ccccc2CN1c1ccccc1)Nc1ccccc1` gave Sa ugtP lethal -4 and Sa RN4220 lethal 6.

Assay outcomes: PubChem, several laboratories
